Measurements published in PubChem BioAssay (EPA / NIEHS).
Inconclusive results are not listed. Calls of active or inactive are those of the source. Rule for the calls, unless noted: active = hit-call score of the fitted dose curve at least 0.9, where 1 is the maximum; inconclusive = response in the unintended direction; inactive = score below 0.9.

How the values were obtained:
[1] = TOX21_p53_BLA_p2_viability: Viability Assessment in the Tox21 HCT-116 p53 Agonism Beta-lactamase Assay, Phase 2 (AID 2283591);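 note: actives lower the ATP signal meaning cytotoxicity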
Summary of the method: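 HCT116 p53-bla cells, 4000/well, dosed after 5 h plating (217-fold dilution of DMSO stocks) and incubated 16 h at 37C. Viability taken as cellular ATP by CellTiter-Glo luminescence after 30 min RT; signal loss marks cytotoxicity.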

[2] = TOX21_p53_BLA_p3_viability: Viability Assessment in the Tox21 HCT-116 p53 Agonism Beta-lactamase Assay, Phase 3 (AID 2283593);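 note: cells exposed to compound for 16 h before reading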
Summary of the method: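 HCT116 cells, 4000/well, dosed 5 h after plating by pin transfer (217-fold dilution from DMSO stock) and incubated 16 h at 37C, 5% CO2. Viability read as ATP luminescence with CellTiter-Glo after 30 min at room temperature.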

[3] = target: Cellular tumor antigen p53 (Homo sapiens) (UniProt P04637); test: TOX21_p53_BLA_p3_ratio: Tox21 HCT-116 p53 Agonism Beta-lactamase Assay, Ratio, Phase 3 (AID 2283596)
Summary of the method: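 Cells were seeded at 4000/well, rested 5 h at 37C, then dosed with DMSO compound solutions (217-fold dilution) for 16 h. CCF4-AM substrate was loaded for 2 h at room temperature, and the 460/530 nm emission ratio was fitted for gain of signal versus DMSO.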

[4] = target: Cellular tumor antigen p53 (Homo sapiens) (UniProt P04637); test: TOX21_p53_BLA_p5_ratio: Tox21 HCT-116 p53 Agonism Beta-lactamase Assay, Ratio, Phase 5 (AID 2283599)
Summary of the method: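 HCT-116 p53-bla cells (4000/well) plated 5 h, dosed with compound (217-fold DMSO dilution) for 16 h at 37 C; CCF4-AM substrate 2 h at room temperature. Activity is the 460/530 nm emission ratio (405 nm excitation), fitted in gain-of-signal direction versus DMSO.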

[5] = target: Cellular tumor antigen p53 (Homo sapiens) (UniProt P04637); test: TOX21_p53_BLA_p4_ratio: Tox21 HCT-116 p53 Agonism Beta-lactamase Assay, Ratio, Phase 4 (AID 2283601)
Summary of the method: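 HCT-116 p53 beta-lactamase reporter cells (4000/well) preincubated 5 h, then compound (217-fold dilution of DMSO stock) for 16 h at 37C. CCF4-AM substrate added 2 h at room temperature; 460/530 nm emission ratio fitted upward versus DMSO.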

[6] = TOX21_p53_BLA_p4_viability: Viability Assessment in the Tox21 HCT-116 p53 Agonism Beta-lactamase Assay, Phase 4 (AID 2283597);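 note: hits lower the luminescence signal meaning cytotoxicity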
Summary of the method: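 4000 HCT116 cells per well; 5 h attachment; compounds from DMSO, 217-fold dilution; 16 h at 37C. Then CCF4-AM, 2 h RT, followed by CellTiter-Glo, 30 min RT, luminescence. Decrease = cytotoxicity.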

[7] = TOX21_p53_BLA_p5_viability: Viability Assessment in the Tox21 HCT-116 p53 Agonism Beta-lactamase Assay, Phase 5 (AID 2283600)
Summary of the method: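 Decreased CellTiter-Glo luminescence denotes lost viability. Exposure: 16 h at 37C, 5% CO2, with compounds from DMSO stocks diluted 217-fold in wells of 4000 cells.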

[8] = CCTE_Harrill_HTTr_Viability_MCF7: CCTE's 6-hour Cell Viability Assessment for the High-Throughput Transcriptomics (HTTr) Platform, in MCF-7 cells cultured in DMEM + 10% fetal bovine serum, Harrill Lab (AID 2284010; active = hit-call score of the fitted dose curve at least 0.9, where 1 is the maximum; inactive = score below 0.9)
Summary of the method: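 Read-out is propidium iodide gain of signal by high-content imaging, reflecting membrane integrity loss. Measurements are taken 6 h after dosing, eight concentrations per chemical, with DMSO serving as baseline for bidirectional curve fitting.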

[9] = CCTE_Harrill_HTTr_Apoptosis_MCF7: CCTE's 6-hour Apoptosis Assessment for the High-Throughput Transcriptomics (HTTr) Platform, in MCF-7 cells cultured in DMEM + 10% fetal bovine serum, Harrill Lab (AID 2284011; active = hit-call score of the fitted dose curve at least 0.9, where 1 is the maximum; inactive = score below 0.9)
Summary of the method: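 MCF-7 cells in DMEM + 10% FBS exposed 6 h to chemicals over an eight-point dilution series. Caspase-3/7 activation imaged by high-content CellEvent Green staining; fitted bidirectionally versus DMSO.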

[10] = CCTE_Harrill_HTTr_CellCount_MCF7: CCTE's Cell Proliferation Assessment for the High-Throughput Transcriptomics (HTTr) Platform, Harrill Lab (AID 2284012);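 note: cells exposed to compound for six hours; intended direction is loss of nuclei count meaning fewer cells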
Summary of the method: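 Cell count served as viability reporter: loss of Hoechst-stained nuclei, counted by high content imaging, marks decreased growth or survival. Exposure was 6 h in MCF-7 cells across eight concentrations, with DMSO as baseline.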

[11] = TAMU_PeakParms_SingleDonor1434_Chronotropy: Texas A&M University (TAMU) 1.5-hr Human Induced Pluripotent Stem Cell (iPSC)-derived Cardiomyocytes Calcium (Ca+2) Flux Assay for Cardiotoxicity: Chronotropy (changes in peak frequency) (AID 2284217; active = hit-call score of the fitted dose curve at least 0.9, where 1 is the maximum; inactive = score below 0.9); details: actives raise or lower the signal
Summary of the method: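 Beat rate, as mean Ca2+-flux peak frequency, was read from donor 1434 iPSC cardiomyocytes 90 min after exposure to 0.2–100 uM test chemical (0.5% DMSO). Wells that stopped beating were excluded; EC05 from bidirectional DMSO-referenced fitting.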

[12] = TAMU_HCS_1.5hr_SingleDonor1434_Cytotoxicity: Cytotoxicity Assessment using High-content Screening (HCS) Fluorescent Imaging for the Texas A&M University (TAMU) 1.5-hr Human Induced Pluripotent Stem Cell (iPSC)-derived Cardiotoxicity Assay (AID 2284234)
Summary of the method: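 Nuclear counts from Hoechst 33342 imaging define cytotoxicity here, with EC10 (10% cell-count loss relative to DMSO) as point of departure. iPSC cardiomyocytes received 0.2-100 uM test chemical in 0.5% DMSO for 1.5 h at 37 C.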

[13] = TAMU_PeakParms_SingleDonor1434_QT: Texas A&M University (TAMU) 1.5-hr Human Induced Pluripotent Stem Cell (iPSC)-derived Cardiomyocytes Calcium (Ca+2) Flux Assay for Cardiotoxicity: QT (decay-rise ratio) (AID 2284235)
Summary of the method: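 Decay/rise ratio of calcium-flux fluorescence scored after 90 min exposure (37C) of donor 1434 iPSC cardiomyocytes to 0.2–100 uM (0.5% DMSO). Beat-cessation and severe-notch points removed; POD is EC05, a 5% rise over DMSO.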

[14] = TAMU_PeakParms_SingleDonor1434_Asystole: Texas A&M University (TAMU) 1.5-hr Human Induced Pluripotent Stem Cell (iPSC)-derived Cardiomyocytes Calcium (Ca+2) Flux Assay for Cardiotoxicity: Asystole (quiescence of beating) (AID 2284328)
Summary of the method: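 Donor 1434 iPSC-cardiomyocytes exposed 90 min at 37C, 5% CO2, to 0.2, 1, 10 and 100 uM in 0.5% DMSO. Ca2+ dye fluorescence gave average peak frequency; POD is EC95, a 95% beat-rate drop versus controls.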

Measured: AC50

Sequence of Cellular tumor antigen p53 (Homo sapiens) (P04637 whole entry, looked up): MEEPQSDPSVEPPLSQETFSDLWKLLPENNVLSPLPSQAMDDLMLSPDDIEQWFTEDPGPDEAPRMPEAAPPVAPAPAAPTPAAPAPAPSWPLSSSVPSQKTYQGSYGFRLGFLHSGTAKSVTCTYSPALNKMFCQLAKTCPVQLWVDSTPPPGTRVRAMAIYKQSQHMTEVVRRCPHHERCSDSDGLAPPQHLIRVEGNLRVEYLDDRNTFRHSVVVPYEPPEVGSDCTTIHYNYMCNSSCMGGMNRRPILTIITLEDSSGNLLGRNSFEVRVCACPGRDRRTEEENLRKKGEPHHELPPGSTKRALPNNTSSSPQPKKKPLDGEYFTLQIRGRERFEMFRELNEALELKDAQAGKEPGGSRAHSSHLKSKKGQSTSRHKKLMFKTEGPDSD

Nc1nc2c(c(=O)[nH]1)N(C=O)C(CNc1ccc(C(=O)N[C@@H](CCC(=O)O)C(=O)O)cc1)CN2 (stereo partly drawn)
inactive: [1] | [2] | [3] | [4] | [5]

Cc1cccc(Oc2ccccc2)c1
inactive: [1] | [2] | [3] | [6] | [5]

COc1ccc([C@@H]2Sc3ccccc3N(CCN(C)C)C(=O)[C@@H]2OC(C)=O)cc1
active: [2] 38.8 µM | [3] 43.6 µM
inactive: [1] | [7] | [5] | [8] | [9]

CC(N)C(=O)OC(C)(C)Cc1ccc(Cl)cc1 (stereo not drawn)
inactive: [1] | [2] | [3] | [7] | [5]

O=C(O)c1ccccc1Cl
inactive: [1] | [2] | [3] | [4] | [7] | [5]

NC[C@H]1O[C@H](O[C@H]2[C@H](O)[C@@H](O[C@H]3O[C@H](CO)[C@@H](O)[C@H](N)[C@H]3O)[C@H](N)C[C@@H]2N)[C@H](N)C[C@@H]1O
inactive: [1] | [2] | [3] | [4] | [5]

COc1ccc(C(=O)N2CCN(CC(=O)N3CCOCC3)CC2)cc1
inactive: [1] | [2] | [3] | [7] | [5]

C[n+]1ccccc1/C=N/O
inactive: [1] | [2] | [3] | [7]

CC(=O)OC(C)=O
inactive: [1] | [2] | [3] | [4] | [7]

O=S(O)CNc1ccc(S(=O)(=O)c2ccc(NCS(=O)O)cc2)cc1
inactive: [1] | [2] | [3] | [7]

NCC1CCC(C(=O)O)CC1 (stereo not drawn)
inactive: [1] | [2] | [3] | [4] | [5]

[O]=[Mo](=[O])=[O]
inactive: [1] | [2] | [3] | [7]

C=CCN1CCCC1CNC(=O)c1cc(S(N)(=O)=O)cc(OC)c1OC (stereo not drawn)
inactive: [1] | [2] | [3] | [4] | [5]

COc1cc(OC)cc(OC)c1
inactive: [1] | [2] | [3] | [4] | [7] | [5]

CCN[C@@H]1C[C@H](N)[C@@H](OC2OC(CN)=CCC2N)[C@H](O)[C@H]1O[C@H]1OC[C@](C)(O)[C@H](NC)[C@H]1O (stereo partly drawn)
inactive: [1] | [2] | [3] | [4] | [7] | [5]

NC1CCN(c2cccc(Cl)n2)CC1
inactive: [1] | [2] | [3] | [4] | [7] | [5]

CCCc1nn(C)c2c(=O)[nH]c(-c3cc(S(=O)(=O)N4CCN(C)CC4)ccc3OCC)nc12
inactive: [1] | [2] | [3] | [7]

CCCCCCCCC(=O)Cl
inactive: [1] | [2] | [3] | [4] | [7]

CCOC(=O)[C@@H](N)CS
inactive: [1] | [2] | [3] | [7] | [5]

CCOC(=O)Cn1c(=O)sc2cccc(Cl)c21
inactive: [1] | [2] | [3] | [4] | [7] | [5]

CO[C@H]1C[C@H](O[C@H]2[C@H](C)[C@@H](O[C@@H]3O[C@H](C)C[C@H](N(C)C)[C@H]3OC(C)=O)[C@@H](C)C[C@]3(CO3)C(=O)[C@H](C)[C@@H](OC(C)=O)[C@@H](C)[C@@H](C)OC(=O)[C@@H]2C)O[C@@H](C)[C@@H]1OC(C)=O
inactive: [1] | [2] | [3] | [4] | [7]

CC(=O)CCCCn1c(=O)c2c(ncn2C)n(C)c1=O
inactive: [10]

COc1ccc(CCN(C)CCCC(C#N)(c2ccc(OC)c(OC)c2)C(C)C)cc1OC (stereo not drawn)
inactive: [10] | [11] | [12] | [13] | [14]

CC1=C(C)C(=O)C(C(CCCCCC(=O)O)c2ccccc2)=C(C)C1=O (stereo not drawn)
inactive: [1] | [2] | [6] | [7] | [5]

CCOC(=O)COc1ccc2c(C)c(CCN(CC)CC)c(=O)oc2c1Cl
inactive: [1] | [2] | [4] | [7]

C=C(C)C(=O)OCCCCCCCCCCOC(=O)C(=C)C
inactive: [1] | [2] | [4]

CC(C)OC(C)C
inactive: [1] | [2] | [4] | [7] | [5]

O=C1O[C@H]2[C@H](O)[C@@H]1OC(O)[C@H]2O (stereo partly drawn)
inactive: [1] | [2] | [6] | [7] | [5]

CC(C)(CC(=O)O)C(=O)O
inactive: [1] | [2] | [4] | [7]

O=C(O)c1ccccc1S
inactive: [1] | [2] | [4]

O=C(O)COc1nn(Cc2ccccc2)c2ccccc12
inactive: [1] | [2] | [6] | [7] | [5]
